EP2 modulator – EP2 receptor (human) modulation. P43116. EP2-expressing cells, cAMP HTRF FRET, PGE2 co-stimulation. induction, % at 25 µM. 0.83% of 260,000 active;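 active means compounds whose cAMP rise, as percent of the full-agonist control response, exceeds 60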;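 further: rat C6 glioma line stably carrying human EP2 under a CMV promoter; the protocol text gives 20 µM as final concentration; 100% = response of wells given 1 µM PGE2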
Target sequence (P43116 whole entry, looked up): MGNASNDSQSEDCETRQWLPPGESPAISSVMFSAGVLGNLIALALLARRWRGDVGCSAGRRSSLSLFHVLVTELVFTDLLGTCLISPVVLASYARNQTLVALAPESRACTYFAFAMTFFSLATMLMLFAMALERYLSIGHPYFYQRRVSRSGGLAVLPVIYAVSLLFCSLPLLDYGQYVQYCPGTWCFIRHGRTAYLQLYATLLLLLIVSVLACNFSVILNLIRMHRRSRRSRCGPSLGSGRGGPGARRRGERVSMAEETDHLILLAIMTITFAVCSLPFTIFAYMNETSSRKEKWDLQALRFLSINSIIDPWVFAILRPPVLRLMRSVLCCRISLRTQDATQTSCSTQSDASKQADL
Arbovirus inh – arbovirus infection inhibition | arbovirus infection cell-based antiviral screen | inhibition, % at 10 µM | 0.37% of 200,000 active | AID 1251; in the data active means inhibition above about 30%
Hck-Nef inh – human Hck-Nef kinase inhibition. Recombinant Hck-YEEI plus Nef, Z-Lyte FRET kinase assay. inhibition, % at 20 µM. 0.68% of 220,000 active. AID 463187;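 active means Hck-Nef kinase inhibition above about 50%, limit read from the data; inactive means inhibition below that limit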;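 further: 0% = DMSO with Hck plus Nef and 100% = Hck alone without Nef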
PGE2 EP2 inh – blocks the human prostaglandin E2 receptor EP2 | P43116 | C6 glioma cells expressing human EP2, cAMP TR-FRET; cells stimulated with saturating PGE2 | inhibition, % at 25 µM | 0.52% of 260,000 active | AID 1422;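 active means percent inhibition above 40 after rounding to a whole number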;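 further: rat C6 glioma host cells with rolipram phosphodiesterase inhibitor present; the protocol text gives 20 µM as final concentration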
p97 ATPase inh – inhibitors of human p97 ATPase; inhibition, % at 8 µM; 0.42% of 220,000 active; recombinant p97 ATPase, Kinase-Glo ATP luminescence, 3 h; P55072; AID 1481; in the data active means inhibition above about 15%;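 further: 0% = DMSO vehicle and 100% = wells lacking enzyme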
Hck-Nef confirm – Hck-Nef kinase inhibition, confirmation; shares compounds with Hck-Nef inh; Recombinant Hck-YEEI:Nef, Z-Lyte FRET kinase assay; calls only at 10 µM; 28% of 1,300 active; AID 463188;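 active means average inhibition of at least 50%, with Z-scores no higher than 3 in both the phospho-tyrosine peptide and fluorescence counterscreens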
* marks the source's active call; other numbers are inactive results; i = inactive; · = no result shown; + = active, no number. Compounds with a hit are over-represented: about 2.4% of the library has one in this group of screens.

SMILES	EP2 modulator	Arbovirus inh	Hck-Nef inh	PGE2 EP2 inh	p97 ATPase inh	Hck-Nef confirm
Cc1cccc(NC(=O)N2CCC(C(=O)NC3CCCc4ccccc43)CC2)c1 (stereo unspecified)	-49.0	·	·	4.7	·	·
COc1ccc([N+](=O)[O-])cc1NC(=O)Cc1ccccc1Cl	3.4	-7.8	2.5	1.2	0.7	·
Nc1nc(N2CCOCC2)nc(N(c2ccccc2)c2ccccc2)n1	16.5	3.0	2.9	15.5	3.7	·
N#Cc1ccc(/C=C\c2nccc3c2[nH]c2ccccc23)cc1	-6.6	3.2	57.3*	4.3	3.4	i
COc1cccc(/C=N/NC(=O)COc2cccc3cccnc23)c1O	-58.4	-23.7	-0.8	3.9	1.7	·
COc1ccc(-n2c(N)cc(=O)[nH]c2=O)cc1	18.9	·	52.2*	11.2	5.3	i
COc1ccc(S(=O)(=O)Nc2cc3c(cc2C(C)=O)OCO3)cc1	-20.6	-22.8	53.7*	2.3	6.0	i
COc1ccc2nc3c(cc2c1)c(NC(=O)C1CCCO1)nn3CC(C)C (stereo unspecified)	-11.2	-1.0	59.4*	27.9	-0.7	i
CCN(CC)c1ccc(-c2nn3c(-c4ccccc4OC)nnc3s2)cc1	1.6	-33.2	50.7*	10.5	-2.6	i
Cc1ccc(C(=O)Nc2cccc(C(F)(F)F)c2)cc1NC(=O)c1cnnc2ccccc12	-1.6	·	73.7*	7.9	·	i
Cc1[nH]c2ccccc2c1CCC(=O)O	-49.0	·	·	8.1	·	·
O=C(O)c1cnc(-c2ccccc2)nc1Sc1ccccc1Cl	-4.7	42.7*	0.1	5.8	3.6	·
O=C(c1nc2ccccc2s1)C1CCN(C(=O)c2cccc(-n3cnnn3)c2)CC1	-54.3	·	·	·	·	·
Cc1nc2c(c(=O)[nH]1)CCN(C(=O)CC1c3ccccc3Oc3ccccc31)C2	-14.4	·	·	2.4	·	·
COc1ccccc1NC(=O)CCN1CCCC(C)C1 (stereo unspecified)	-24.8	·	·	4.3	·	·
O=Nc1c(O)n(Cc2ccccc2)c2ccccc12	41.0	·	16.0	5.9	4.3	·
COc1ccc(CCn2c(SCC(=O)Nc3cc(C)on3)nc3ccsc3c2=O)cc1OC	11.4	0.5	65.0*	·	3.1	i
CCOC(=O)c1sc(N2N=C(C)C(N=Nc3cccc(C)c3)C2=O)nc1C (stereo unspecified)	-3.8	·	99.9*	5.5	-5.5	+
COc1ccc(NC(=O)CN2C(=O)/C(=C3\SC(=S)N(C4CCS(=O)(=O)C4)C3=O)c3ccccc32)cc1 (stereo unspecified)	16.1	·	99.1*	7.7	6.3	+
N#Cc1ccccc1Cn1cc(C#N)c2ccccc21	2.9	-29.7	0.3	7.5	-2.6	·
O=C(CSc1ncnc2c1oc1ccccc12)Nc1nccs1	3.5	-4.0	79.0*	4.5	8.2	i
O=C1/C(=C\c2ccco2)SC(=S)N1C1CCS(=O)(=O)C1 (stereo unspecified)	-15.6	·	68.6*	9.3	8.9	i
COc1ccc(-c2csc(NC(=O)c3ccccc3NS(=O)(=O)c3ccc(F)c(F)c3)n2)cc1	-22.7	-32.9	79.9*	23.6	3.1	+
Cc1nc(NC(=O)COC(=O)CCS(=O)(=O)c2ccccc2Cl)c(Cl)cc1Cl	-19.0	-4.3	-0.5	11.2	-2.2	·
Cc1ccc2c(c1)C1CCCC3C1N2CC(=O)N3Cc1ccccc1 (stereo unspecified)	33.0	32.2*	1.5	23.6	8.3	·
SMILES	EP2 modulator	Arbovirus inh	Hck-Nef inh	PGE2 EP2 inh	p97 ATPase inh	Hck-Nef confirm
Cc1cc(C)cc(NS(=O)(=O)c2ccc(NC(=S)NC(=O)c3cccs3)cc2)c1	-86.9	-24.5	-1.2	41.9*	-6.7	·
O=C(O)COc1ccccc1/C=N/Nc1ccc(S(=O)(=O)Nc2ccc(Cl)cc2)cc1[N+](=O)[O-]	-47.4	5.9	104.3*	6.1	-0.3	i
CN1C=CC=C/C1=C1/SC(=S)N(Cc2ccccc2)C1=O	-27.0	3.0	5.5	7.4	2.4	·
Cc1ccc2c(c1)N(CCCS(=O)(=O)[O-])/C(=C/c1cccc[n+]1C)S2	7.7	·	·	10.5	·	·
Clc1ccc(C2=NN(c3ccccc3)C(c3ccco3)C2)cc1 (stereo unspecified)	24.6	·	60.2*	10.9	8.6	i
Cc1ccc2nc(NC(=O)c3cccc(-c4cc5ccccc5oc4=O)c3)sc2c1	4.5	-40.0	63.2*	18.6	-5.1	i
CC(=O)c1cc2c(cc1NS(=O)(=O)c1ccc(S(=O)(=O)N(C)C3CCCCC3)cc1)OCO2	-15.8	·	·	9.1	·	·
COc1cc(NS(=O)(=O)c2ccc(Nc3nc(-c4cccc([N+](=O)[O-])c4)cs3)cc2)nc(OC)n1	-67.5	19.7	-8.4	44.7*	3.0	·
CC1CC(C)CN(CCC(=O)Nc2ccc(F)cc2)C1 (stereo unspecified)	-86.4	·	·	10.8	·	·
COc1ccc(-c2cc3ccccc3oc2=O)cc1NC(=O)c1ccc(Br)o1	29.5	2.0	76.5*	14.5	2.8	i
O=C(O)CN1C(=O)/C(=C/c2ccc(SCc3ccccc3)o2)SC1=S	-6.5	-6.5	73.5*	12.4	2.3	i
COc1cccc(=O)c2c(C)n(CC(=O)c3ccccc3)c(C)c12	-39.8	-2.6	52.8*	1.2	8.4	i
Cc1cc(NS(=O)(=O)c2ccc(Oc3ccccc3)cc2)no1	-18.4	·	·	9.4	·	·
O=c1[nH]c(/C=C\c2cccc(Cl)c2)c([N+](=O)[O-])c(=O)[nH]1	-59.5	·	·	12.7	·	·
CC(C)OC(=O)C1C2C=CC3(CN(c4cccc5ccccc45)C(=O)C13)O2 (stereo unspecified)	-22.7	·	·	5.1	·	·
O=C(COc1ccccc1)Nc1ccccc1N1CCN(c2ccc(F)cc2)CC1	35.5	1.8	2.2	15.7	6.4	·
Cc1cc(N=Cc2c(O)ccc3cc(Br)ccc23)no1	-1.1	55.2*	21.3	11.0	3.9	·
CCN(Cc1ccncc1)Cc1c(O)ccc2ccccc12	-46.4	11.9	27.5	7.9	0.3	·
COc1ccc(N=N/C(=C\O)C(=O)c2ccco2)cc1	8.1	-16.7	46.6	4.8	1.6	·
O=C(CCSc1nc(-c2ccc3c(c2)OCO3)cc(C(F)(F)F)n1)NCc1cccs1	-108.3	·	·	13.9	·	·
CC(C)CNC(=O)c1c(N)n(/N=C/c2ccccn2)c2nc3ccccc3nc12	30.1	4.7	50.8*	13.3	-6.6	i
O=c1cc(-c2ccc(O)c(O)c2)oc2cc(O)cc(O)c12	-30.0	·	91.1*	26.8	·	+
COc1cc(OC)cc(C(=O)NC(=S)Nc2ccc(S(=O)(=O)Nc3nccs3)cc2)c1	-130.7	·	·	30.8	·	·
CCOC(CCn1c(SCc2cccc([N+](=O)[O-])c2)nc2ccccc2c1=O)OCC	54.0	-0.2	2.6	11.4	-3.1	·
CC(C)N(C(=O)CSc1nc2c(c(=O)n(C)c(=O)n2C)n1Cc1ccccc1)C(C)C	10.2	·	·	17.6	·	·
COc1ccc2cc(N=Cc3nc(-c4ccc(C)cc4)oc3O)cnc2c1	-15.5	10.4	58.8*	4.1	-4.7	i
Cc1cc(/C=N\NC(=O)COc2cccc3cccnc23)c(C)n1-c1ccccc1	-27.2	20.1	3.2	27.0	-2.6	·
CC1CCCN(c2nc3c(c(=O)[nH]2)CCN(Cc2nccn2C)C3)C1 (stereo unspecified)	15.4	·	·	·	·	·
CCOC(=O)c1ccc(-n2c(C)ccc2C)cc1	27.8	-12.5	-5.7	2.4	4.8	·
